Bioassay records deposited in PubChem BioAssay by National Center for Advancing Translational Sciences (NCATS).
In the library only some 10% were active in any assay of this set; here they are far more common.
MCF10A rereplic: DNA re-replication induction in MCF 10a cells. 350,000 tested, 2.9% active. Potency, µM (series often up to 46.1 µM), without a hit: at the top dose activity, positive = re-replication, usual class: activators. MCF 10A DNA re-replication, Hoechst nuclear intensity, 48 h; further: % of control where 0% means no effect; nearly all actives have a fitted effect of over 50% in size
KB-V1 MDR tox: kills drug-selected multidrug resistant KB-V1 cells; 400,000 tested, 3.4% active; KB-V1 MDR cells viability, CellTiter-Glo, 72 h; AID 1347076; Potency, µM (doses to about 46.1 µM), actives largely listed as cytotoxic; further: on the % scale 0 is the no-effect control and ±100 the full control effect; nearly all actives have a fitted effect of over 60% in size
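Readout: CellTiter-Glo luminescence, 10 min after addition. Cells: KB-V1 MDR subline, 72 h at 37 degrees C with compound. Analysis: corrected, normalized data fitted to concentration-effect curves.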
KB-3-1 tox: kills parental KB-3-1 adenocarcinoma cells; AID 1347075; 400,000 tested, 1.4% active; Potency, µM (top dose mostly 46.1 µM), usual class: cytotoxic; KB-3-1 viability, CellTiter-Glo ATP luminescence, 72 h; further: on the % scale 0 is the no-effect control and ±100 the full control effect; nearly all actives have a fitted effect of over 60% in size
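KB-3-1 parental drug-naive adenocarcinoma cells in DMEM/10% FBS, incubated 72 h at 37 C with pin-transferred compounds across a concentration series. Viability by CellTiter-Glo luminescence; concentration-response curves fitted after normalization.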
RORgamma inh: ROR gamma (mouse) transcription inhibition. Drosophila S2 Gal4-RORgamma UAS-luciferase reporter, 20 h. Potency, µM (top dose mostly 53.6 µM), for inactives: top-dose activity change, negative = inhibition, usual class: inhibitors. 310,000 tested, 5.4% active. AID 2551; further: on the % scale 0 is the no-effect control and ±100 the full control effect; nearly all actives have a fitted effect of over 60% in size
Target sequence (P51450 whole entry, looked up, the tested form may be a part): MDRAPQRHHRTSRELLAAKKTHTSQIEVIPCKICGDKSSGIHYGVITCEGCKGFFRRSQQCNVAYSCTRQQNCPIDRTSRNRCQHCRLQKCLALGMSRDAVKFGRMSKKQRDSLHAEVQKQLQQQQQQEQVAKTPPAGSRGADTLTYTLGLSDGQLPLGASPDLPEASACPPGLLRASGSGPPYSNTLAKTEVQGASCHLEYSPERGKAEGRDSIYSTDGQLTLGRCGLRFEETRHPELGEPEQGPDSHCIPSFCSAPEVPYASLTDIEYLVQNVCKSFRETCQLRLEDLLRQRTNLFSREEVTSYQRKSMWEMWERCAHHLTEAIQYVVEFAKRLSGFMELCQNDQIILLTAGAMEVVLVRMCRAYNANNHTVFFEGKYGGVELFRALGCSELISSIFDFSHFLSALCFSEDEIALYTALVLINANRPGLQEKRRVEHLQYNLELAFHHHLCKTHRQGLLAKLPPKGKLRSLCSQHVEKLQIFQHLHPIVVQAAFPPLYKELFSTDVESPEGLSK
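Stably transfected Drosophila Schneider cells are the test system, with ROR gamma fused to Gal4 and luciferase under UAS control; luminescence is read after 20 hr of 700 uM copper sulfate induction at ambient temperature.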
Gal4-VP16 FLuc: inhibits Gal4-VP16 luciferase reporter, ROR gamma counter-screen | 310,000 tested, 3.5% active | Potency, µM (titrated, usually from 53.6 µM), for inactives: top-dose activity, negative = inhibition, hits mostly inhibitors | Drosophila S2 Gal4-VP16 UAS-luciferase, luminescence, 20 h;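 further: Gal4-VP16 expression switched on by copper sulfate through the metallothionein promoter; on the % scale 0 is the no-effect control and ±100 the full control effect; nearly all actives have a fitted effect of over 50% in size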
SW480 rereplic: inducers of DNA re-replication in SW480 colon cancer cells; SW480 DNA re-replication, Hoechst DNA content imaging, 48 h; Potency, µM (doses to about 46.1 µM), for the others: at the highest dose re-replication activation, hits mostly activators; 340,000 tested, 1.8% active; further: % of control where 0% means no effect; nearly all actives have a fitted effect of over 55% in size
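Readout is total intensity of Hoechst-stained nuclei, excited at 405 nm and collected at 500-530 nm. Compound treatment lasted 48 hr at 37 C in 5% CO2 before staining.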
Numbers without * were called inactive; i = inactive; ? = inconclusive; nt = no result shown; [ ] = another dose, or the depositor's remark. The call rests on the fitted dose curve; in most records, active means well fitted curve in the direction sought with a large enough effect; inconclusive means small, poorly fitted or top-dose-only effect, or another doubt; inactive means no such curve, though single readings can be large; an effect the other way counts as inactive or inconclusive. Potency means the concentration at half of the fitted maximal effect.

SMILES	MCF10A rereplic	KB-V1 MDR tox	KB-3-1 tox	RORgamma inh	Gal4-VP16 FLuc	SW480 rereplic
CCC(=O)Nc1ccccc1-c1nc2ccccc2n(CC(=O)c2ccc(C)c(C)c2)c1=O	nt	i	i	nt	nt	nt
CCOC(=O)[C@]1(C(NC(=O)OC)c2cccc(F)c2)CCCC1=O (some centres undefined)	nt	nt	nt	2.3%[10 µM]	-7.3%[10 µM]	nt
CCOC(=O)c1c(NC(=O)CN2C(=O)NC(C)(c3ccccc3)C2=O)sc(C)c1C (centres undefined)	10.3µM*	16.4µM*	16.4µM*	25.6%	-4.5%	?
COc1ccccc1N(C)S(=O)(=O)c1ccc(C(=O)Nc2cc(OC)c(OC)c(OC)c2)cc1	?	?	16.4µM*	nt	nt	?
Cc1cc(-c2ccccc2)nc2oc3c(c12)NC(=O)CN(c1ccccc1)C3=O	3.6%	?	i	6.4%	-8.4%	14.6µM*
CCOC(=O)CNC(=O)N1CCc2ccc(NC(=O)c3ccccc3Cl)cc2C1	7.31µM*	?	i	-18.2%	-2.4%	-21.0%
O=S(=O)(Nc1c(F)cccc1F)c1ccc(Cl)nc1	-16.9%	i	i	nt	nt	0.92µM*
Cc1ccc(C(=O)N2CCN3C(=O)c4ccccc4C23c2ccc(Cl)cc2)cc1 (centres undefined)	?	i	i	25.9%	-19.3%	?
COc1cc(C2=NOC(C(=O)NCc3cccs3)C2)cc(OC)c1OC (centres undefined)	10.3µM*	2.59µM*	2.06µM*	-2.3%	0.6%	6.51µM*
CC(C)[C@@H](CC(=O)N[C@@H]1CCCC[C@H]1C(=O)N[C@H](CC(=O)N[C@@H](CCC(=O)O)CC(=O)O)Cc1ccccc1)NC(=O)C[C@H](CO)NC(=O)[C@@H]1CCCC[C@H]1N	nt	nt	nt	13.2%	-5.3%	nt
CCCCCc1ccc(OCCCC[n+]2ccccc2)c(CCCCC)c1	23.1µM*	?	?	?	-1.9%	?
CC1CN(c2nc3c(c(=O)n(Cc4ccc(Cl)cc4)c(=O)n3C)n2C)CC(C)O1 (centres undefined)	20.5%	23.1µM*	?	40.4%	-10.1%	-4.9%
O=C(O)c1ccc(-c2sc(Nc3ccccc3)n[n+]2-c2ccc(F)cc2)cc1	-0.8%	i	i	-9.4%	3.6%	4.7%[9.22 µM]
CC(=O)C1=C(c2ccccc2)NC(=O)NC1c1ccc(O)c(Cl)c1 (centres undefined)	-0.2%	?	i	3.0%	-0.9%	1.2%
COc1ccc(C2SCCN2C(=S)Nc2ccc(F)cc2)cc1 (centres undefined)	5.4%	i	i	?	?	-4.5%
Cc1nn(C)c(Cl)c1NC(=O)OCc1ccc(F)cc1	-185.4%[0.0737 µM]	i	i	?	1.78µM*	17.8%
Cn1c(CSCc2ccccc2Cl)nnc1SCC(=O)Nc1nccs1	12.1%	20.6µM*	i	-5.3%	4.2%[0.365 µM]	-11.4%
COc1cccc(-c2nnc(NC(=O)c3ccc(S(=O)(=O)N4CCOCC4)cc3)o2)c1	17.6%	?	5.8µM*	0.501µM*	0.891µM*	?
COc1ccc(NC(=S)N(CCCN2CCOCC2)C(C)c2cc3cccc(OC)c3o2)cc1 (centres undefined)	12.8%	i	i	-2.2%	-8.5%[10 µM]	-3.5%
Cc1ccc(NC(=O)Cc2ccccc2Cl)cc1S(=O)(=O)N(C)C	?	23.1µM*	?	?	-18.8%	14.9%
COC(=O)c1ccc2nc(-c3cccc(Cl)c3)c(Cc3ccsc3)n2c1	nt	i	i	nt	nt	nt
Cc1ccc(S(=O)(=O)N(CC(O)CN(C)C)c2ccccc2)cc1 (centres undefined)	-0.9%	i	i	-17.4%	14.8%	-3.5%
O=C(Cn1cnc2c(cnn2-c2ccc(Cl)cc2)c1=O)N1CCN(c2ccccc2)CC1	16.8%	5.17µM*	i	23.0%	-4.8%	-2.7%
O=C1CC(N(Cc2cccs2)C(=O)Nc2ccccc2)C(=O)N1c1ccc(Cl)cc1 (centres undefined)	15.7%	18.4µM*	i	28.9%	-3.6%	?
COc1cccc(C(=O)NC2=NCCS2)c1	-1.3%	i	i	10µM*	?	-4.6%
SMILES	MCF10A rereplic	KB-V1 MDR tox	KB-3-1 tox	RORgamma inh	Gal4-VP16 FLuc	SW480 rereplic
COc1ccccc1NS(=O)(=O)c1cc(NC(=O)c2ccc(Cl)nc2)ccc1Cl	18.4µM*	8.2µM*	?	15.7%	20µM*	0.9%
COc1cccc(C2=CC(c3cccs3)n3nnnc3N2)c1 (centres undefined)	4.11µM*	?	5.17µM*	33.8%	22.0%	5.8µM*
COc1ccc(N2C(=O)CC(SCC(=O)O)C2=O)cc1 (centres undefined)	1.0%	i	i	-21.8%	-12.0%	-8.9%
O=C(N/N=C\c1cn[nH]c1-c1ccccc1)c1ccc([N+](=O)[O-])cc1	2.6%	i	?	11.2µM*	-4.0%	4.11µM*
Cc1ccc(NC(=O)CCc2c(C)nc3ncnn3c2C)cc1Cl	nt	i	i	nt	nt	nt
O=C(Nc1cc(S(=O)(=O)N2CCOCC2)ccc1O)c1ccc(NS(=O)(=O)c2ccc(Cl)s2)cc1	-55.3%	i	i	32.8%	-15.7%	106.0%
O=C(CC(=O)OCc1ccccc1)OCc1ccccc1	-3.3%	i	i	nt	nt	0.1%
CCCC(=O)Nc1ccc(S(=O)(=O)N2CCCC2)cc1	-2.4%	?	i	16.3%	10.5%	-0.5%
Cc1oc2ncnc(N3CCCCC3)c2c1C(=O)NCC1CCN(Cc2cccc(F)c2)CC1	nt	i	i	nt	nt	nt
C=CS(=O)(=O)N(Cc1ccccc1Br)[C@H](CO)Cc1ccccc1	16.4µM*	?	?	nt	nt	?
COc1ccc(NC(=O)c2cc(-c3sc(NC(=O)c4ccccc4)nc3C)n(-c3ccc(Br)cc3)n2)cc1	nt	i	i	nt	nt	nt
Cc1ccc(N=Nc2c(C)[nH]n(C(N)=S)c2=O)cc1	?	i	i	0.316µM*	0.891µM*	-5.5%
Nc1ccc(-c2ccc(N)c([N+](=O)[O-])c2)cc1[N+](=O)[O-]	2.9%	i	i	21.6%	-2.9%	-41.0%
COc1ccc(OC)c(/C=C/C(=O)Nc2ccc3c(c2)CCC3)c1	13.4%	16.4µM*	i	?	-10.7%	-2.6%
Cc1ccc(OCCn2c(-c3ccc(Cl)cc3)nc3ccccc3c2=O)c(C)c1	nt	?	i	nt	nt	nt
CN1CCC2(CC1)N=C(c1ccc(F)cc1)C(=S)N2C(=O)c1ccc(C(C)(C)C)cc1	8.2µM*	?	?	12.6µM*	?	3.5%
OC[C@@H]1CN(Cc2ccc3c(c2)OCO3)C[C@H](n2cnc3c(NCc4ccncc4)ncnc32)O1	nt	i	i	nt	nt	nt
COc1cc(/C=C/C(=O)c2ccc3c(c2)OCCO3)cc(Br)c1OCC(=O)N(C)C	?	2.31µM*	5.17µM*	-109.9%	?	4.61µM*
O=C(O)c1ccc(-c2sc(Nc3ccccc3)n[n+]2-c2ccccc2)cc1	?	i	i	-3.3%	-3.0%	?
COc1ccccc1C1(CCNC(C)c2cccs2)CCOC(C(C)C)C1 (centres undefined)	?	?	i	-20.2%	-3.0%	13.7%
CCCCNC(=O)c1cccc2c(=O)c(C)c(-c3ccccc3)oc12	10.9%	?	i	?	17.4%	-2.9%
CC(NC(=O)c1ccco1)C(=O)OCC(=O)N1CCCCCC1 (centres undefined)	-1.7%	?	i	nt	nt	-8.9%
